Experimental data from PubChem BioAssay (NCI).
About 79,000 compounds went through this panel and 15% of them were active in at least one assay; those are over-represented in the sample as a whole. Calls of active or inactive are those of the source. No stated cut-off is given here; in the data, active means growth inhibition above about 70%; inactive means the rest.

Experiments:
[1] = NCI Yeast Anticancer Drug Screen. Data for the rad52 strain (AID 147);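 further: 0% = growth of vehicle-treated control cultures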; details: S. cerevisiae rad52 mutant growth inhibition, active compounds read high
Procedure, shortened: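 Screen used a yeast mutant impaired in DNA repair. After compound exposure, growth was measured. Values reflect inhibition compared with vehicle-treated cells.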

[2] = NCI Yeast Anticancer Drug Screen. Data for the wt1 strain (AID 149);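 further: 0% = growth of vehicle-treated wt1 cultures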; details: S. cerevisiae wt1 strain (SPY 50644) growth inhibition, active compounds read high
Procedure, shortened: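 The wt1 strain was treated with compounds, and growth was compared with vehicle-treated cultures to give inhibition.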

[3] = NCI Yeast Anticancer Drug Screen. Data for the rad50EPP+ strain (AID 151);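 further: 0% = growth of vehicle-treated control cultures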; details: S. cerevisiae rad50 mutant strain, active compounds read high
Procedure, shortened: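 Exposing the rad50EPP+ strain to each compound, growth was compared with vehicle-only cultures to give inhibition.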

[4] = NCI Yeast Anticancer Drug Screen. Data for the mgt1 strain (AID 153); details: S. cerevisiae mgt1 mutant growth inhibition, active compounds read high
Procedure, shortened: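 Genetically defined yeast (mgt1) treated with compound; inhibition of growth expressed against vehicle-treated controls.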

[5] = NCI Yeast Anticancer Drug Screen. Data for the rad50 strain (AID 155);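 further: 0% = growth of vehicle-only cultures of the same strain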; details: S. cerevisiae rad50 strain growth inhibition, active compounds read high
Procedure, shortened: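 Cells are treated with compound, grown, and their growth is then scored against vehicle-only cultures of the same repair-deficient yeast strain.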

[6] = NCI Yeast Anticancer Drug Screen. Data for the mec2-1 strain (AID 157); details: S. cerevisiae mec2-1 strain, active compounds read high
Procedure, shortened: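 Readout is yeast growth inhibition, normalised to vehicle-treated controls, in the mec2-1 strain exposed to compound.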

[7] = NCI Yeast Anticancer Drug Screen. Data for the sgs1 mgt1 strain (AID 161);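 further: 0% = growth of cultures given vehicle only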; details: S. cerevisiae sgs1 mgt1 strain, active compounds read high
Procedure, shortened: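 Percent growth inhibition was derived by comparing compound-exposed mutant yeast with vehicle-exposed cultures. The strain carries alterations in DNA damage repair.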

[8] = NCI Yeast Anticancer Drug Screen. Data for the CLN2oe strain (AID 163);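 further: 0% = growth of vehicle-only control cultures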; details: S. cerevisiae CLN2oe strain, active compounds read high
Procedure, shortened: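 Values reflect how much compound exposure reduced yeast growth, referenced to vehicle-exposed cells. Assay organism is a strain with a defined genetic change affecting cell-cycle control.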

[9] = NCI Yeast Anticancer Drug Screen. Data for the cln2 rad14 strain (AID 165);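 further: 0% = growth equal to vehicle treated cultures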; details: S. cerevisiae cln2 rad14 strain, active compounds read high
Procedure, shortened: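 Relative to vehicle controls, growth inhibition of compound-treated cln2 rad14 yeast was recorded.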

[10] = NCI Yeast Anticancer Drug Screen. Data for the bub3 strain (AID 167); details: S. cerevisiae bub3 mutant strain, active compounds read high
Procedure, shortened: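 Part of a panel of yeast mutants defective in DNA damage repair or cell cycle regulation. Each strain is grown with compound, and inhibition is calculated relative to solvent-treated cultures.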

[11] = NCI Yeast Anticancer Drug Screen. Data for the wt2 strain (AID 169);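 further: 0% = growth of vehicle-treated yeast cultures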; details: S. cerevisiae wt2 strain growth inhibition, active compounds read high
Procedure, shortened: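 Values express reduction in yeast growth under compound treatment, referenced to vehicle-treated cells.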

[12] = NCI Yeast Anticancer Drug Screen. Data for the sgs1 strain (AID 173);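 further: 0% = growth of vehicle-only control cultures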; details: S. cerevisiae sgs1 mutant, active compounds read high
Procedure, shortened: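 Treat defined-mutant yeast with compound; measure growth; calculate inhibition relative to vehicle-treated cells.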

[13] = NCI Yeast Anticancer Drug Screen. Data for the mlh1 rad18 strain (AID 175); details: S. cerevisiae mlh1 rad18 strain growth inhibition, active compounds read high
Procedure, shortened: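 Test agents were incubated with a yeast strain of defined genotype (DNA damage repair defect). Inhibition of growth was derived by comparison with vehicle-exposed cultures.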

[14] = NCI Yeast Anticancer Drug Screen. Data for the rad18 strain (AID 177); details: S. cerevisiae rad18 mutant growth inhibition, active compounds read high
Procedure, shortened: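 A genetically defined yeast mutant impaired in DNA damage repair was treated with test compounds, then its growth was measured against cultures receiving vehicle alone.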

[15] = NCI Yeast Anticancer Drug Screen. Data for the rad14 strain (AID 159);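 further: 0% = growth of vehicle-treated control cultures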; details: S. cerevisiae rad14 strain growth inhibition, active compounds read high
Procedure, shortened: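 Readout: yeast growth inhibition, referenced to vehicle-only cultures. Strain bears a defined alteration in DNA damage repair.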

[16] = NCI Yeast Anticancer Drug Screen. Data for the mlh1 strain (AID 171);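 further: 0% = growth of vehicle-treated control cultures of the same strain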; details: S. cerevisiae mlh1 strain growth inhibition, active compounds read high
Procedure, shortened: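 Steps: expose the defined-mutant yeast strain to compound; expose a parallel culture to vehicle; measure growth; express compound effect as inhibition relative to the vehicle culture.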

[17] = at 5.0 µM (retest, dose inferred, filed as 0.5)
[18] = at 50.0 µM (retest, dose inferred, filed as 5.0)

Measured: growth inhibition

O=C1C(=C2CCCC2)CCC1CN1CCCCC1 (stereo unspecified)
active: [1]; at 100.0 µM 96% | [2]; at 100.0 µM 89% | [3]; at 33.0 µM 80% | [3]; at 100.0 µM 94% | [4]; at 100.0 µM 95% | [5]; at 50.0 µM 76.3% | [5]; at 100.0 µM 95% | [6]; at 33.0 µM 70% | [6]; at 100.0 µM 96% | [8]; at 100.0 µM 91% | [10]; at 33.0 µM 81% | [10]; [18] 80% | [10]; at 100.0 µM 97% | [11]; at 100.0 µM 93% | [12]; at 33.0 µM 87% | [12]; at 100.0 µM 97% | [13]; [18] 83% | [14]; at 33.0 µM 81% | [14]; at 100.0 µM 94%
inactive: [1]; at 1.2 µM 3% | [1]; at 3.7 µM 16% | [1]; at 11.0 µM 20% | [1]; at 33.0 µM 64% | [2]; at 1.2 µM 6% | [2]; at 3.7 µM 12% | [2]; at 11.0 µM 27% | [2]; at 33.0 µM 30% | [3]; at 1.2 µM 28% | [3]; at 3.7 µM 36% | [3]; at 11.0 µM 48% | [4]; at 1.2 µM -10% | [4]; at 3.7 µM 5% | [4]; at 11.0 µM 13% | [4]; at 33.0 µM 54% | [5]; at 1.2 µM 2% | [5]; at 3.7 µM 8% | [5]; [17] -3% | [5]; at 11.0 µM 9% | [5]; at 33.0 µM 60% | [5]; [18] 57% | [6]; at 1.2 µM -7% | [6]; at 3.7 µM -12% | [6]; [17] 6% | [6]; at 11.0 µM 9% | [6]; [18] 60% | [6]; at 50.0 µM 68.7% | [7]; [17] 9% | [7]; [18] 57% | [7]; at 50.0 µM 58.9% | [8]; at 1.2 µM -16% | [8]; at 3.7 µM 11% | [8]; at 11.0 µM -1% | [8]; at 33.0 µM 40% | [9]; [17] 4% | [9]; [18] 14% | [9]; at 50.0 µM 43.5% | [10]; at 1.2 µM 8% | [10]; at 3.7 µM 10% | [10]; [17] -21% | [10]; at 11.0 µM 18% | [10]; at 50.0 µM 55.6% | [11]; at 1.2 µM -17% | [11]; at 3.7 µM 2% | [11]; at 11.0 µM 11% | [11]; at 33.0 µM 68% | [12]; at 1.2 µM 34% | [12]; at 3.7 µM 30% | [12]; at 11.0 µM 63% | [13]; [17] -29% | [13]; at 50.0 µM 63.5% | [14]; at 1.2 µM 8% | [14]; at 3.7 µM 6% | [14]; at 11.0 µM 27%

[N-]=[N+]=NC1(c2ccccc2)C(=O)Nc2ccccc2C1=O (stereo unspecified)
active: [6]; at 50.0 µM 81.3% | [9]; at 50.0 µM 81.1% | [10]; at 50.0 µM 75.5%
inactive: [1]; at 1.2 µM -2% | [1]; at 3.7 µM 0% | [1]; at 11.0 µM 4% | [1]; at 33.0 µM 20% | [1]; at 100.0 µM 49% | [2]; at 1.2 µM -4% | [2]; at 3.7 µM -2% | [2]; at 11.0 µM -3% | [2]; at 33.0 µM 4% | [2]; at 100.0 µM 22% | [3]; at 1.2 µM 0% | [3]; at 3.7 µM 3% | [3]; at 11.0 µM 6% | [3]; at 33.0 µM 9% | [3]; at 100.0 µM 7% | [4]; at 1.2 µM -3% | [4]; at 3.7 µM -6% | [4]; at 11.0 µM 8% | [4]; at 33.0 µM 2% | [4]; at 100.0 µM 27% | [5]; at 1.2 µM -4% | [5]; at 3.7 µM -2% | [5]; [17] -4% | [5]; at 11.0 µM -20% | [5]; at 33.0 µM 17% | [5]; [18] 14% | [5]; at 50.0 µM 67% | [5]; at 100.0 µM 37% | [6]; at 1.2 µM 2% | [6]; at 3.7 µM 2% | [6]; [17] -23% | [6]; at 11.0 µM 6% | [6]; at 33.0 µM 19% | [6]; [18] 1% | [6]; at 100.0 µM 33% | [15]; at 1.2 µM -3% | [15]; at 3.7 µM -1% | [15]; at 11.0 µM 8% | [15]; at 33.0 µM 12% | [15]; at 100.0 µM 21% | [7]; [17] -20% | [7]; [18] 16% | [7]; at 50.0 µM 67.7% | [9]; [17] -3% | [9]; [18] 29% | [10]; at 1.2 µM -4% | [10]; at 3.7 µM -1% | [10]; [17] -28% | [10]; at 11.0 µM 18% | [10]; at 33.0 µM 41% | [10]; [18] 61% | [10]; at 100.0 µM 59% | [11]; at 1.2 µM -3% | [11]; at 3.7 µM -2% | [11]; at 11.0 µM 1% | [11]; at 33.0 µM 13% | [11]; at 100.0 µM 22% | [16]; at 1.2 µM -2% | [16]; at 3.7 µM -5% | [16]; at 11.0 µM 1% | [16]; at 33.0 µM 12% | [16]; at 100.0 µM 17% | [12]; at 1.2 µM -1% | [12]; at 3.7 µM 2% | [12]; at 11.0 µM 9% | [12]; at 33.0 µM 27% | [12]; at 100.0 µM 39% | [13]; [17] -22% | [13]; [18] 46% | [13]; at 50.0 µM 58% | [14]; at 1.2 µM -2% | [14]; at 3.7 µM 1% | [14]; at 11.0 µM 7% | [14]; at 33.0 µM 19% | [14]; at 100.0 µM 50%
